# According to PubChem BioAssay:
# Several values for one entry are separate records, joined by “and”; a condition that tells them apart may be missing. Identical values can stand only once. For some of these results: Potency and affinity values are given separately. Activity calls are given as the source filed them. Unless noted, how the calls were made is not given here.
# Assays:
# [1] = molecular target: 6-phosphogluconate dehydrogenase, decarboxylating (Homo sapiens) (UniProt P52209); test: inhibition of human phosphogluconate dehydrogenase – biochemical, recombinant enzyme, NADPH absorbance, primary screen (AID 1159550;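 active means at least 20% inhibition of 6-phosphogluconate dehydrogenase activity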); conditions: recombinant 6PGD, NADPH absorbance 341 nm; at 10 µM; stronger effect = higher value
# [2] = compounds altering circadian rhythm period length – cell-based, LOPAC library, luminescence reporter (AID 2774); conditions: circadian reporter cells, at 7 µM, actives lie on both sides;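 further: values are relative to mean of DMSO wells on each plate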
# [3] = compounds altering viability of human ES cells (AID 493140); conditions: human embryonic stem cell survival screen; stronger effect = higher value;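 further: cells exposed to compounds for four days before counting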
# [4] = P. berghei load reduction in hepatocytes – cell-based, HepG2, luciferase luminescence, HepG2 viability, primary screen (AID 624349; in the data active means parasite load remaining mostly below about 12%, no sharp cut-off; inactive means mostly above about 10%;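 further: 100% = mean of DMSO negative control wells on the same plate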); conditions: P. berghei liver stage in HepG2, luciferase luminescence, concentration not given here; parasite load remaining: stronger effect = lower value; viability: measured here: HepG2 viability without parasites
# [5] = system: Hepatitis C virus NS3 helicase; test: blockers of NS3h binding to ssDNA – biochemical, fluorescence polarization, LOPAC1280 library, primary screen (AID 687035; in the data active means inhibition above about 37%); conditions: Purified HCV NS3 helicase, Cy5-dT15 ssDNA binding fluorescence polarization; stronger effect = higher value; concentration not given here
# [6] = EMT-state selective cytotoxicity in co-culture – imaging, PC-3E GFP, TEM4-18 mCherry, primary screen (AID 1345086;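 active means compounds killing one labelled cell type while sparing the other, by normalised counts and ratio limits, not self-fluorescent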;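 on all read-outs here: cells exposed to compound for 72 h before imaging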;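 on red/green cell ratio (normalised): normalised mesenchymal count divided by normalised epithelial count so high means epithelial killing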); conditions: PC-3E GFP / TEM4-18 mCherry co-culture, imaging cell counts, at 1 µM; for red/green cell ratio (normalised): actives lie on both sides
# [7] = system: Aerobactin synthetase IucA (Klebsiella pneumoniae hvKP1); test: IucA enzyme inhibition, primary screen, biochemical, Spectrum library (AID 1346200); conditions: malachite green pyrophosphate, A620, at 8 µM, stronger effect = lower value;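 further: 100% = wells without compound and 0% = wells lacking enzyme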
# [8] = viability loss with induced miR-34 in A549 – imaging, A549 dox-inducible miR-34, nuclei and caspase counts, primary screen (AID 1347080;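 active means compounds whose cell count with miR-34 switched on is under 0.7 times the count with it off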); conditions: A549 miR-34 inducible, Hoechst nuclei count, 48 h
# [9] = molecular target: Mitogen-activated protein kinase 7 (Homo sapiens) (UniProt Q13164); test: Gal4-ERK5 driven luciferase induction – cell-based, HTS, primary screen (AID 1508626;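 active means luciferase signal above three times the same-plate solvent-only control wells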;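 further: luciferase driven by Gal4-ERK5 fusion binding five Gal4 sites before minimal TATA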); conditions: HeLa Gal4-ERK5 transactivation, 18 h, at 5 µM, stronger effect = higher value
# [10] = galactose survival enhancers in mitochondrial complex I cybrids – cell-based, galactose medium, ATP luminescence, primary screen (AID 1645843;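 active means z-score of at least 1.8 in each of two replicates, scored against plate mean and spread of sample wells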;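 further: positive z means more ATP and so rescue of galactose-driven cybrid death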); conditions: complex I mutant cybrid cells, 72 h, stronger effect = higher value
# [11] = blockers of polyQ-driven CASP3 activation – cell-based (AID 1583); conditions: polyglutamine-induced caspase-3 activation, cell assay; stronger effect = higher value;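 tested at 10 µM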
# [12] = yeast 75Q aggregation reduction – 75Q-TubU reporter (AID 1593); conditions: Yeast 75Q polyglutamine aggregation reporter
# [13] = restoration of touch response, mutant HTT neurons – whole organism, C. elegans mechanosensory neurons, N-terminal huntingtin (AID 1599); conditions: C. elegans polyQ-huntingtin mechanosensory neurons, stronger effect = higher value
# [14] = blockers of cytochrome c efflux from mitochondria – biochemical, purified mitochondria (AID 1603); conditions: stronger effect = lower value;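 further: mouse liver mitochondria challenged with calcium chloride; signal normalized to the plate average as 100%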
# [15] = polyglutamine aggregate formation blockers (AID 1604); conditions: polyglutamine-induced protein aggregation inhibition assay; stronger effect = higher value; tested at 2.5 µM
# [16] = glutamate transport activators, MN-1 cells, MN-1 cell line (AID 1612); conditions: MN-1 motor neuron cells, stronger effect = higher value;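 further: tested at 1 µM final; 0% = mean of DMSO vehicle wells on each plate; positive means more glutamate uptake than control and negative means less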
# [17] = GFP-Q80 aggregate reduction, neuronal-like cells, cell-based, NGF-treated PC12, GFPQ80 (AID 1614); conditions: PC12 NGF-treated GFP-polyQ80 inclusion reduction;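 further: lower means fewer inclusions and 0 means no inclusions at all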
# [18] = 75Q-TubH aggregate inhibition, S. cerevisiae, yeast (AID 1616); conditions: S. cerevisiae 75Q-TubH polyglutamine aggregation suppression; stronger effect = higher value
# [19] = molecular target: NAD(+) hydrolase SARM1 (Homo sapiens) (UniProt Q6SZW1); test: blocking NAD cleavage by SARM1 SAM-TIR – cell lysate, NAD-Glo luminescence (AID 1508614;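 active means compound whose remaining NAD level is above about 45 nM, limit read from the data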); conditions: SAM-TIR HEK293T lysate NADase, at 1 µM, stronger effect = higher value
# [20] = MELAS cybrid and Rieske KO viability enhancers – cell-based, MELAS cybrids, Rieske KO mouse fibroblasts, CellTiter-Glo, primary screen (AID 1508586;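 active means mean z-score across replicates of 1.96 or higher in either the MELAS or the Rieske mutant cell line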;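 further: z relative to plate mean and SD of compound and empty wells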); conditions: low glucose
# [21] = measured here: epithelial PC-3E GFP cell survival
# [22] = measured here: mesenchymal TEM4-18 mCherry cell survival
# [23] = measured here: relative caspase fold change +Dox/-Dox
# [24] = measured here: total cells with miR-34 induction, stronger effect = lower value
# [25] = measured here: total cells without miR-34 induction
# [26] = counts scaled to control wells, 1 = unselective
# [27] = MELAS cybrid survival, CellTiter-Glo 48 h, stronger effect = higher value
# [28] = Rieske KO mouse fibroblast survival, CellTiter-Glo 72 h
# Sequence of NAD(+) hydrolase SARM1 (Homo sapiens) (Q6SZW1 whole entry, looked up): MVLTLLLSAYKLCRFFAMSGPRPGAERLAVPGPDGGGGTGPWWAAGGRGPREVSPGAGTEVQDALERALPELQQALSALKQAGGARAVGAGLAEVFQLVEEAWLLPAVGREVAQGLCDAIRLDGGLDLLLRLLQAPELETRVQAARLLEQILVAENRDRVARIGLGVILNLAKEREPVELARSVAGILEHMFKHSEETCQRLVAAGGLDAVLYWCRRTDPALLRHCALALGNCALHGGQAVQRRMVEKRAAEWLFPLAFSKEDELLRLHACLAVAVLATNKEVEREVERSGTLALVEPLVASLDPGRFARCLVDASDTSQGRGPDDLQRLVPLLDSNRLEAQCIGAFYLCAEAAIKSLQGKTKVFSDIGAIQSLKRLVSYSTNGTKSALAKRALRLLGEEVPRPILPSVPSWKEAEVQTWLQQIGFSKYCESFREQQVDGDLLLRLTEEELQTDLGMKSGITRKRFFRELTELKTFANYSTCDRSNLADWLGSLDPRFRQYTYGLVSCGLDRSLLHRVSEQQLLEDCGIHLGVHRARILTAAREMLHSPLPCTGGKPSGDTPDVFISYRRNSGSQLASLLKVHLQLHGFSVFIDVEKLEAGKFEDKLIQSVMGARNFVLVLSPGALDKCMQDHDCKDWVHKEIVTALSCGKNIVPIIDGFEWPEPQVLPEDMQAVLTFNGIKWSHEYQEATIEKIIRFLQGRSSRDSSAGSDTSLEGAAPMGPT
# Sequence of 6-phosphogluconate dehydrogenase, decarboxylating (Homo sapiens) (P52209 whole entry, looked up): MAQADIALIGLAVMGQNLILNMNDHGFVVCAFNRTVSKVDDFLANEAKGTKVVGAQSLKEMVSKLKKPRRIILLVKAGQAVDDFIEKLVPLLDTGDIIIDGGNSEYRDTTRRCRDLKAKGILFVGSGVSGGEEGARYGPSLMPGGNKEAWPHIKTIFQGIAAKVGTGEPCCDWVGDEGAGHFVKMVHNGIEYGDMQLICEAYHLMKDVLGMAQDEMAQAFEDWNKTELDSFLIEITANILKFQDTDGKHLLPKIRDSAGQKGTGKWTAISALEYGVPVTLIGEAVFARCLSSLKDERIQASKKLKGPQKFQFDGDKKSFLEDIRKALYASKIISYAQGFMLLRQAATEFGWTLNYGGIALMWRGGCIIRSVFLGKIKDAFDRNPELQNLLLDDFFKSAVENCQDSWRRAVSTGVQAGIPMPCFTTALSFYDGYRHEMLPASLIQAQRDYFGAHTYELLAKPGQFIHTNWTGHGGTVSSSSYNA
# Sequence of Mitogen-activated protein kinase 7 (Homo sapiens) (Q13164 whole entry, looked up, the tested form may be a part): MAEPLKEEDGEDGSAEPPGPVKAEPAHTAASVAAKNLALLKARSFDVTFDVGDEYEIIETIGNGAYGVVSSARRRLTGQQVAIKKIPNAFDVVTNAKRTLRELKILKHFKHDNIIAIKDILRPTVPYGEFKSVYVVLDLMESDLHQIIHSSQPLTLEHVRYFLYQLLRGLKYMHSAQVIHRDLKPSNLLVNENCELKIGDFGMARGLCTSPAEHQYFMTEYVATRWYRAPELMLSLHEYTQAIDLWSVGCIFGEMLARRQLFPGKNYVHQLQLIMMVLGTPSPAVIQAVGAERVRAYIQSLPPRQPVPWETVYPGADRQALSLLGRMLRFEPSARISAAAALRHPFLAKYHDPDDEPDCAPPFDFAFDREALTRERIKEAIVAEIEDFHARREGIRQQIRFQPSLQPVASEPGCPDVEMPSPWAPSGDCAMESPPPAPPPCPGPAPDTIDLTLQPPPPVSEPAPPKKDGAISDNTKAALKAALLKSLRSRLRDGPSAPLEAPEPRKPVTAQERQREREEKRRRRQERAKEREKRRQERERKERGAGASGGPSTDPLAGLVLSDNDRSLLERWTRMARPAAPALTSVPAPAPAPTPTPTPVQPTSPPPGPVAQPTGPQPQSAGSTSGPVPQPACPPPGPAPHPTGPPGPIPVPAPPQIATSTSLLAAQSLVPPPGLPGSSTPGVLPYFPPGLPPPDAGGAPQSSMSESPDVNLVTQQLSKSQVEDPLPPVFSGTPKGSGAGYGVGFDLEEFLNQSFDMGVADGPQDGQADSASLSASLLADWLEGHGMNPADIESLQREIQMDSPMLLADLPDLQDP
smiles,measurement,setting,value
C#CCOS(=O)OC1CCCCC1Oc1ccc(C(C)(C)C)cc1 (configuration not stated),inhibition,[1],-21.1% (inactive)
Cc1nccc2c1[nH]c1ccccc12,period change,[2],0.11 h (inactive)
same,survival,[3],12.2 (inactive)
same,parasite load remaining,[4],94.4% (inactive) and 63.5% (inactive)
same,viability,[4],116% and 79%
same,inhibition,[5],-1% (inactive)
same,inhibition,[1],-8.63% (inactive)
same,red/green cell ratio (normalised),[6],0.96 (inactive)
same,normalised cell number,[6]; [21],0.91
same,normalised cell number,[6]; [22],0.87
same,activity remaining,[7],102% (inactive)
same,fold change,[8]; stronger effect = lower value,0.91 (inactive) and 0.859 (inactive)
same,fold change,"[8]; stronger effect = lower value, cell number ratio, induced over uninduced",0.856 (inactive)
same,fold change,[8]; [23],1.74 and 1.56 and 1.32
same,cell count,[8]; [24],8890 and 7490 and 7920
same,cell count,[8]; [25],9780 and 8760 and 9220
same,luciferase signal,[9],132 AU (inactive)
same,z-score,[10],-0.38 (inactive) and -0.595 (inactive)
ClC(Cl)=C(c1ccc(Cl)cc1)c1ccc(Cl)cc1,inhibition,[1],-15% (inactive)
CC1=CC(=O)C2=C(C)C[C@H](O)[C@H]3[C@H](C)C(=O)O[C@@H]3C12 (some centres not stated),inhibition,[1],-7.67% (inactive)
O=C(O)CCC1NCC2CC1CN1CCCCC21 (configuration not stated),inhibition,[1],1.87% (inactive)
same,red/green cell ratio (normalised),[6]; [26],1.12 (inactive)
same,normalised cell number,[6]; [21],0.9
same,normalised cell number,[6]; [22],1.01
same,activity remaining,[7],120% (inactive)
CNC(C)C(O)c1ccccc1 (configuration not stated),inhibition,[11],28.1% and 10.2%
same,score,[12],0.95 and 1.05
same,rescue above control,[13],-2.36 and -10.7
same,cytochrome c release ratio,[14],1.45 and 0.98
same,inhibition of aggregation,[15],84.6% and 51.5%
same,glutamate uptake change,[16],-17.5% and 6.9%
same,inclusion score,[17],2
same,aggregation suppression score,[18],1.13 and 1.02
same,parasite load remaining,[4],90.9% (inactive) and 53.2% (inactive)
same,viability,[4],77.9% and 114%
same,inhibition,[1],-20.1% (inactive)
same,red/green cell ratio (normalised),[6],0.97 (inactive)
same,normalised cell number,[6]; [21],1.05
same,normalised cell number,[6]; [22],1.03
same,activity remaining,[7],81.5% (inactive)
same,fold change,[8]; stronger effect = lower value,0.894 (inactive)
same,fold change,[8]; [23],2.97
same,cell count,[8]; [24],10800
same,cell count,[8]; [25],12100
same,remaining NAD,[19],10 nM (inactive)
same,luciferase signal,[9],24 AU (inactive)
O=C1NC(=O)C(=O)C(=O)N1,inhibition,[1],-13.9% (inactive)
same,red/green cell ratio (normalised),[6],0.89 (inactive)
same,normalised cell number,[6]; [21],1.09
same,normalised cell number,[6]; [22],0.98
same,activity remaining,[7],123% (inactive)
same,luciferase signal,[9],44 AU (inactive)
C[C@@H](N)[C@@H](O)c1ccccc1,parasite load remaining,[4],28.8% (inactive)
same,viability,[4],110%
same,inhibition,[1],-16.8% (inactive) and 9.51% (inactive)
same,red/green cell ratio (normalised),[6],0.97 (inactive)
same,normalised cell number,[6]; [21],1.13
same,normalised cell number,[6]; [22],1.1
same,activity remaining,[7],122% (inactive)
same,fold change,[8]; stronger effect = lower value,0.851 (inactive)
same,fold change,[8]; [23],1.36
same,cell count,[8]; [24],8010
same,cell count,[8]; [25],9410
same,z-score,[20]; [27],-0.426 (inactive)
same,z-score,[20]; [28],-0.509
CC[C@@H]1C(=O)OC[C@@H]1Cc1cncn1C,inhibition,[11],5.24%
same,score,[12],1.3
same,rescue above control,[13],1.26
same,cytochrome c release ratio,[14],1.64
same,inhibition of aggregation,[15],35.3%
same,glutamate uptake change,[16],4.33%
same,inclusion score,[17],2
same,aggregation suppression score,[18],1.4
same,period change,[2],-0.045 hour (inactive) and -0.055 hour (inactive)
same,survival,[3],5.75 (inactive)
same,inhibition,[5],-2% (inactive) and 1% (inactive)
same,inhibition,[1],-6.49% (inactive)
same,red/green cell ratio (normalised),[6]; [26],1.18 (inactive)
same,normalised cell number,[6]; [21],0.97
same,normalised cell number,[6]; [22],1.14
same,activity remaining,[7],115% (inactive)
same,z-score,[20]; [27],0.213 (inactive)
same,z-score,[20]; [28],-0.117
same,remaining NAD,[19],10 nM (inactive)
same,luciferase signal,[9],44 AU (inactive)
same,z-score,[10],0.47 (inactive) and 0.265 (inactive) and 0.26 (inactive)
[N-]=[N+]=CC(=O)OCC(N)C(=O)O (configuration not stated),inhibition,[11],30.9%
same,score,[12],1.27
same,rescue above control,[13],6.35
same,cytochrome c release ratio,[14],1.1
same,inhibition of aggregation,[15],-39.4%
same,glutamate uptake change,[16],-10.2%
same,inclusion score,[17],1
same,aggregation suppression score,[18],0.586
same,parasite load remaining,[4],3.63% (inactive)
same,viability,[4],82.2%
same,inhibition,[1],12.8% (inactive)
same,red/green cell ratio (normalised),[6],1.35 (inactive)
same,normalised cell number,[6]; [21],0.86
same,normalised cell number,[6]; [22],1.16
same,activity remaining,[7],105% (inactive)
same,fold change,[8]; stronger effect = lower value,0.832 (inactive)
same,fold change,[8]; [23],1.38
same,cell count,[8]; [24],601
same,cell count,[8]; [25],722
CN[C@@H]1[C@@H](O)C(OC2[C@@H](N)C[C@@H](N)[C@H](O[C@H]3O[C@H](C(C)O)[C@@H](O)[C@H](O)[C@H]3N)[C@H]2O)OC[C@]1(C)O (some centres not stated),inhibition,[1],15.2% (inactive)
same,red/green cell ratio (normalised),[6]; [26],1.08 (inactive)
same,normalised cell number,[6]; [21],0.91
same,normalised cell number,[6]; [22],0.99
same,activity remaining,[7],111% (inactive)
CN1CCc2cc3c(cc2C1O)OCO3 (configuration not stated),inhibition,[11],-17.4%
same,score,[12],1.48
same,rescue above control,[13],11.7
same,cytochrome c release ratio,[14],0.81
same,inhibition of aggregation,[15],65.5%
same,glutamate uptake change,[16],6.97%
same,inclusion score,[17],2
same,aggregation suppression score,[18],1.11
same,survival,[3],16.8 (inactive)
same,parasite load remaining,[4],109% (inactive) and 58% (inactive)
same,viability,[4],90% and 91.8%
same,inhibition,[1],0.261% (inactive)
same,red/green cell ratio (normalised),[6],1.09 (inactive)
same,normalised cell number,[6]; [21],0.97
same,normalised cell number,[6]; [22],1.06
same,activity remaining,[7],118% (inactive)
same,fold change,[8]; stronger effect = lower value,0.923 (inactive)
same,fold change,[8]; [23],1.43
same,cell count,[8]; [24],11700
same,cell count,[8]; [25],12700
same,remaining NAD,[19],10 nM (inactive)
same,luciferase signal,[9],52 AU (inactive)
O=C1C=C2C=C[C@@H]3C[C@@]2(O1)[C@H]1CCCCN31,parasite load remaining,[4],73.8% (inactive)
same,viability,[4],90.5%
same,inhibition,[1],6.02% (inactive)
same,red/green cell ratio (normalised),[6],0.9 (inactive)
same,normalised cell number,[6]; [21],1.21
same,normalised cell number,[6]; [22],1.09
same,activity remaining,[7],109% (inactive)
same,remaining NAD,[19],10 nM (inactive)
same,luciferase signal,[9],92 AU (inactive)
COc1cc(OC)c(OC)cc1C=O,parasite load remaining,[4],70.8% (inactive)
same,viability,[4],91.7%
same,inhibition,[1],-2.13% (inactive)
same,red/green cell ratio (normalised),[6],1.04 (inactive)
same,normalised cell number,[6]; [21],1.13
same,normalised cell number,[6]; [22],1.18
same,activity remaining,[7],109% (inactive)
same,fold change,[8]; stronger effect = lower value,0.932 (inactive)
same,fold change,[8]; [23],0.878
same,cell count,[8]; [24],9380
same,cell count,[8]; [25],10100
same,z-score,[20]; [27],-0.272 (inactive)
same,z-score,[20]; [28],0.673
same,luciferase signal,[9],156 AU (inactive)
O=C1C=CC(=O)c2c(O)cccc21,inhibition,[11],-40.3%
same,score,[12],0.54
same,rescue above control,[13],2.83
same,cytochrome c release ratio,[14],0.82
same,inhibition of aggregation,[15],100%
same,glutamate uptake change,[16],42.9%
same,aggregation suppression score,[18],0.876
same,inhibition,[1],-2.17% (inactive)
same,red/green cell ratio (normalised),[6],0.98 (inactive)
same,normalised cell number,[6]; [21],1.05
same,normalised cell number,[6]; [22],1.03
same,activity remaining,[7],127% (inactive)
same,fold change,[8]; stronger effect = lower value,0.989 (inactive)
same,fold change,[8]; [23],0.796
same,cell count,[8]; [24],2420
same,cell count,[8]; [25],2440
same,luciferase signal,[9],52 AU (inactive)
